Rows were chosen to be rich in hits. Some 10% of all compounds tested hit in one or more screens of this group.
MCF10A rereplic: A quantitative high throughput screen for small molecules that induce DNA re-replication in MCF 10a normal breast cells; MCF 10A DNA re-replication, Hoechst nuclear intensity, 48 h; Potency, µM (highest dose often 46.1 µM), hits mostly activators; actives 2.9% (n = 350,000); AID 624296, 2012; also: nearly all actives have a fitted effect of over 50% in size
VP16 counter: VP16 counterscreen qHTS for inhibitors of ROR gamma transcriptional activity; actives 3.5% (n = 310,000); Drosophila S2 Gal4-VP16 UAS-luciferase, luminescence, 20 h; Potency, µM (highest dose often 53.6 µM), hits mostly inhibitors;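 also: Gal4-VP16 expression switched on by copper sulfate through the metallothionein promoter; nearly all actives have a fitted effect of over 50% in size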
SW480 rerep: A quantitative high throughput screen for small molecules that induce DNA re-replication in SW480 colon adenocarcinoma cells. SW480 DNA re-replication, Hoechst DNA content imaging, 48 h. Potency, µM (top dose mostly 46.1 µM), most hits filed as activators. actives 1.8% (n = 340,000); also: nearly all actives have a fitted effect of over 55% in size
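Quantitative HTS format with DMSO vehicle controls; 48 hr drug incubation at 37 C, then 40 min Hoechst staining and scanning imager measurement at 405 nm excitation.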
KB-3-1 cytotox: qHTS assay for MDR1-selective chemotherapeutics: Primary screen using the parental adenocarcinoma cell KB-3-1. KB-3-1 viability, CellTiter-Glo ATP luminescence, 72 h. AID 1347075, 2019. Potency, µM (highest dose often 46.1 µM), actives largely listed as cytotoxic. actives 1.4% (n = 400,000); also: nearly all actives have a fitted effect of over 60% in size
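Using CellTiter-Glo luminescence, growth of non-resistant KB-3-1 adenocarcinoma cells is assessed 72 h after pin-tool compound addition at 37 °C. Normalized responses across the concentration series yield fitted curves.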
RORg inh: qHTS for inhibitors of ROR gamma transcriptional activity | Drosophila S2 Gal4-RORgamma UAS-luciferase reporter, 20 h | Potency, µM (highest dose often 53.6 µM), most hits filed as inhibitors | AID 2551, 2010 | actives 5.4% (n = 310,000) | Nuclear receptor ROR-gamma (Mus musculus), P51450; also: nearly all actives have a fitted effect of over 60% in size
Target sequence (P51450 whole entry, looked up, the tested form may be a part): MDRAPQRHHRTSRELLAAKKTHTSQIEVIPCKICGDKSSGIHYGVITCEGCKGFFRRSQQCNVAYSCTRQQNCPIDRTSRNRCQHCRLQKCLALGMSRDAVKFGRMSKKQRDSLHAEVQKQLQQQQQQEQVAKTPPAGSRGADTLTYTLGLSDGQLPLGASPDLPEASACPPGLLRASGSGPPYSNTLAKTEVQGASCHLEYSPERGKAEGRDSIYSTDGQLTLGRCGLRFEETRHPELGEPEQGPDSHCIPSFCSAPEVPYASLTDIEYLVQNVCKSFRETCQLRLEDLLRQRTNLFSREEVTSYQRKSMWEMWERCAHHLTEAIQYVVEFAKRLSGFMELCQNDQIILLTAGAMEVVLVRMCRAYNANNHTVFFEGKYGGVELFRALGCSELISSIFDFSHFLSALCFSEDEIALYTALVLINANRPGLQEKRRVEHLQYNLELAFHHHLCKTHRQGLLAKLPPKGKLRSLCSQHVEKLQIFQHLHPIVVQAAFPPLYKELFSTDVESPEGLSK
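In this cell-based reporter format, copper sulfate (700 uM final) drives Gal4–ROR gamma fusion expression from a metallothionein promoter in Drosophila Schneider cells; compounds preincubated 1 hr, reporter read after 20 hr at ambient temperature.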
KB-V1 MDR tox: qHTS assay for MDR1-selective chemotherapeutics: Primary screen using the drug-selected MDR subline cells KB-V1; Potency, µM (top dose mostly 46.1 µM), usual class: cytotoxic; KB-V1 MDR cells viability, CellTiter-Glo, 72 h; actives 3.4% (n = 400,000); also: nearly all actives have a fitted effect of over 60% in size
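qHTS viability screen in drug-selected KB-V1 MDR cells: 72 h compound treatment at 37 degrees C, ATP luminescence end point.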
Hits are given with their value; . = inactive; ? = inconclusive; / = no result given; ! = a repeat was not active; [ ] = dose if it differs, or a comment. Calls follow the shape of the dose curve; as a rule, active = well fitted curve in the direction sought with a large enough effect; inconclusive = small, poorly fitted or top-dose-only effect, or another doubt; inactive = no such curve, though single readings can be large; an effect the other way counts as inactive or inconclusive.

SMILES	MCF10A rereplic	VP16 counter	SW480 rerep	KB-3-1 cytotox	RORg inh	KB-V1 MDR tox
O=C(/C=C/c1ccccc1)N1CCN(c2cccc(Cl)n2)CC1	.	.	.	.	.	18µM
CN(C)S(=O)(=O)N(CC(=O)NCCSCc1ccccc1)c1ccccc1	.	.	.	.	.	.
O=C(O)c1ccc(Cl)c(NC(=S)NC(=O)c2cccc(COc3ccccc3)c2)c1	8.2µM	.	.	.	?	.
CCOC(=O)/C(=N/Nc1ccccc1)Sc1nnnn1-c1ccc(C)cc1	?	.	.	.	?	.
CCNC(=O)COc1ccc(Br)cc1Cl	.	.	.	.	.	?
COc1ccccc1N(CC(=O)NCCSCc1ccc(C)cc1)S(=O)(=O)c1ccccc1	.	.	.	?	.	?
CCc1ccc(-n2nc(C)c3c(C(=O)Nc4cc(OC)cc(OC)c4)cc(C)nc32)cc1	/	/	/	.	/	.
OCCCNc1c2ccccc2nc2ccccc12	.	?	?	8.2µM	?	?
CC(=O)NNc1ncnc2ccccc12	.	.	.	.	.	.
CC(C)(C)N1CC(c2nc3ccccc3n2Cc2ccc(Cl)cc2)CC1=O (stereo not given)	.	.	.	.	.	15µM
Cc1ccc(C)c(NC(=O)CN2C(=O)c3cccc4cccc2c34)c1	/	/	/	.	/	.
Cc1ccc(S(=O)(=O)CC(=O)Nc2ccc(S(=O)(=O)Nc3onc(C)c3C)cc2)cc1	.	.	10µM	.	.	.
COc1cc2cc(C(c3nnnn3C3CCCCC3)N(C)C3CCCCC3)c(=O)[nH]c2cc1OC (stereo not given)	.	.	.	21µM	.	23µM
Cc1ccc(-c2nc(C(=O)NCc3ccccc3Cl)c3n2CCCCC3)cc1	/	/	/	.	/	?
COc1cccc(OC)c1C(=O)N1CCN(S(=O)(=O)c2ccccc2)CC1	.	.	.	.	.	.
Cc1ccc(CC(=O)NCc2ccc(Cl)cc2)cc1	7.3µM	.	0.92µM	.	.	?
Cc1c(C(=O)NCc2ccc(F)cc2)sc(=O)n1Cc1ccc(C(=O)c2ccccc2)cc1	/	/	/	?	/	10µM
Cc1nc2cc(-c3ccc(Cl)cc3)nn2c(NCCN(C)C)c1C	?	5.62µM	?	.	1.26µM	.
CCN1C(=O)C(=O)N(CC(=O)c2cc(C)n(C3CC3)c2C)C1=O	.	/	.	.	/	.
O=C(C1CCC(CNc2nc(=S)[nH]c3ccccc23)CC1)N1CCN(c2ccccn2)CC1 (stereo not given)	.	?	.	.	.	2.6µM
COCCn1c(=O)[nH]c2cc(C(=O)N3CCN(c4ccc(Cl)cc4)CC3)ccc2c1=O	?	.	.	15µM!	?	?
CC(C)(C(O)c1ccc([N+](=O)[O-])cc1)[N+](=O)[O-] (stereo not given)	/	.	/	/	.	/
COc1ccc(N(CC(=O)NC2CCS(=O)(=O)C2)S(=O)(=O)c2cc(C)ccc2C)cc1 (stereo not given)	.	/	.	.	/	.
COCCNC(=S)N/N=C(\C)c1ccc(Cl)c(Cl)c1Cl	.	7.94µM	.	.	3.98µM	.
Cc1cccc(-c2cc(=O)c3cc(Br)ccc3o2)c1	/	.	/	/	.	/
SMILES	MCF10A rereplic	VP16 counter	SW480 rerep	KB-3-1 cytotox	RORg inh	KB-V1 MDR tox
CC(=O)c1cc(C)oc1C	/	.	/	/	.	/
O=C(NNC(=O)c1ccc(O)cc1O)c1ccc(Cl)cc1	.	.	?	?	.	.
Cc1ccc2oc3c(c(=O)c2c1)C(c1ccc(O)cc1)N(c1nc(C)c(C)s1)C3=O (stereo not given)	/	/	/	.	/	.
N=C1SC(c2ccccc2)C(=O)N1c1ncc(Cc2ccccc2Cl)s1 (stereo not given)	?	1.26µM	.	.	1.41µM	.
COc1ccc(C)cc1NS(=O)(=O)c1ccc(-c2cnc(C3CC3)o2)cc1	?	18µM	0.13µM	0.21µM	.	?
Cc1nn(CCC(=O)NNC(=S)Nc2cccc(Cl)c2)c(C)c1[N+](=O)[O-]	.	.	.	.	.	.
CC1CCCN(CCOCCOc2ccc(Cl)cc2Br)C1 (stereo not given)	.	.	?	?	.	16µM
Cc1ccc(C(c2nnnn2CCc2ccccc2)N2CCC(C)CC2)cc1 (stereo not given)	?	14.1µM	.	?	?	18.4µM
Cc1ccc(-c2nc(Nc3ccc(N4CCOCC4)cc3)c3ccccc3n2)cc1	?	.	.	.	.	.
C=CCNC(=S)NCC1COc2ccccc2O1 (stereo not given)	.	.	.	.	11µM	.
COc1ccc(NC(=S)N2CCCN(Cc3cccc(Cl)c3)C2)cc1	?	.[10 µM]	.	.	13µM	.
COc1ccc(-c2ccc3c(N)c(C(=O)c4cccc(OC)c4)sc3n2)cc1	21µM	.	?	?	.	.
O=C(CNC(=S)NC(=O)c1cccs1)c1ccccc1	.	?	?	.	8.91µM	.
C=CCc1c(C)nc(SC)nc1Nc1ccc(C)cc1	?	.	?	.	10µM	?
Nc1nc2cc3c(cc2cc1C(=O)NCc1ccc(F)cc1)OCO3	/	/	/	7.31µM	/	.
COc1ccc(COc2cc(-c3cccc(OC)c3)nc3ccc(NC(=O)c4ccc(Cl)cc4)cc23)cc1	25.9µM	.	23.1µM	?	.	.
CSCCC1NC2(C(=O)Nc3c(C)cc(Cl)cc32)[C@@H]2C(=O)N(C3CCCC3)C(=O)[C@H]12 (stereo not given in full)	.	.	?	?	.[10 µM]	4.61µM
OCCN1CCN(Cc2cc(Cl)c3cccnc3c2O)CC1	?	10µM	3.26µM	?	5.62µM	5.8µM
COCCN1Cc2cc3cc(C)ccc3nc2SC1=Nc1cccc(OC)c1	?	.	.	.	.	.
CCOc1ccc(N(C(=O)c2ccc(Cl)cc2)S(=O)(=O)c2ccc3c(c2)n(C)c(=O)n3C)cc1	/	/	/	.	/	.
Cc1ccc(CNC(=O)C2(CC(C)C)C=CCN2C(=O)c2ccccc2)o1 (stereo not given)	/	.	/	/	.	/
Cn1c(N)c(C(=O)COC(=O)c2ccccc2C(=O)c2ccc(Cl)c([N+](=O)[O-])c2)c(=O)n(C)c1=O	12µM	/	?	?	/	.
COc1ccc(/C=N/OCC(=O)N2CC3(C)CC2CC(C)(C)C3)cc1OC (stereo not given)	.	?	.	.	.	16.4µM
CCN(CC)S(=O)(=O)c1cc(-c2ccc(=O)n(C(C)C(=O)Nc3cccc(C#N)c3)n2)ccc1C (stereo not given)	/	/	/	.	/	.
CSc1nc(COC(=O)NC(C)C)c(COC(=O)NC(C)C)n1Cc1ccccc1	/	/	/	.	/	.
COc1cc(NC(=O)c2cc3ccccc3cc2O)c(OC)cc1Cl	?	.	.	?	?	?
